# This is a sample that favours compounds with a hit; in the whole collection about 2.1% have one here.
# NR2F2 inh = blocks human COUP-TFII nuclear receptor | P24468 | HEK293T NGFI-A luciferase reporter, luminescence | inhibition, % at 8.6 µM | 370,000 compounds, 0.7% hits | AID 686940;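 active = inhibition above a per-plate cutoff, mean inhibition of test wells between control levels plus 3 SD, cut at about 38% in these data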;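 note: cells cotransfected with COUP-TFII expression vector driving the NGFI-A reporter; 0% = median of COUP-TF2 test wells and 100% = reporter-only cells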
# Gli-Sufu block = Gli-Sufu pathway antagonism. Sufu-KO-LIGHT fibroblasts, Gli luciferase reporter luminescence. inhibition, % at 5 µM. 340,000 compounds, 0.74% hits. AID 588413;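 active = inhibition above about 55%, limit read from the data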;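 note: 0% = DMSO-treated cells and 100% = wells with medium but no cells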
# GalR3 antag = blocks the human galanin receptor 3 | O60755 | HEK293 GalR3-CNG cAMP membrane potential fluorescence; galR3 body fused to GalR1 C-terminus | inhibition, % at 3 µM | 360,000 compounds, 0.44% hits | AID 651719;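 active = inhibition above the screen-wide average plus 3 SD, cut at about 13% in these data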;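 note: forskolin and galanin both at EC90 stimulate the cells; cAMP rise reported by CNG channel membrane potential dye signal; 0% = forskolin plus galanin with DMSO and 100% = forskolin alone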
# Target sequence (O60755 1-299 limits assumed): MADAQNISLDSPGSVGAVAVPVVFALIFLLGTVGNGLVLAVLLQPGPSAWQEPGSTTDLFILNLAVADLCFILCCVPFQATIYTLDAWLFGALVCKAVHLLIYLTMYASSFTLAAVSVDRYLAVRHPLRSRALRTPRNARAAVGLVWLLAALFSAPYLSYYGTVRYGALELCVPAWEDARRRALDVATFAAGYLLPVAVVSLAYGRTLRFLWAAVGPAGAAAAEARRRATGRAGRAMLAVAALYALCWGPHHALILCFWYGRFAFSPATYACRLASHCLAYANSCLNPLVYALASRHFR
# aDG glyco act = alpha-DG glycosylation activation; Pro5-aDG cells, alpha-DG glycosylation AlphaScreen (IIH6); 0% Pro5, 100% B10-LARGE cell signal; activation, % at 10 µM; 360,000 compounds, 0.22% hits; AID 624168;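 active = activation of at least 8% versus controls, or a plate z-score of at least 8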;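 note: Pro5 are CHO cells carrying HIG-tagged alpha-DG that lacks glycosylation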
# Env fusion inh = inhibitors of HIV Env-mediated cell fusion; inhibition, % at 12.3 µM; AID 651610; 360,000 compounds, 1.1% hits; HeLa-JRFL Env/CEM21 cell fusion, luciferase;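 active = mean replicate inhibition score of at least 50 and every replicate individually at or above 50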;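 note: 0% = plate neutral controls and 100% = maraviroc near 300 nM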
# GalR3 antag conf = GalR3 (human) antagonism, confirmation; shares compounds with GalR3 antag; HEK293 GalR3 CNG cAMP biosensor, membrane potential fluorescence; galR3 fused to GalR1 carboxy tail; challenged with forskolin and galanin at EC90; inhibition, % at 3 µM; 1,600 compounds, 59% hits; AID 652245;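 active = inhibition above the primary screen's cutoff, the mean inhibition of all screened compounds plus 3 SD, cut at about 13% in these data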;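 note: 0% = forskolin plus galanin and 100% = forskolin alone with DMSO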
# HEK-CNG parental = counter-screen for GalR3 antagonists: nonspecific agonists in parental HEK-CNG cells | HEK293-CNG parental cells, cAMP membrane potential fluorescence; normalised: DMSO wells 0%, forskolin wells 100% | shares compounds with GalR3 antag | AID 652268 | activation, % at 3 µM | 1,600 compounds, 10% hits; in the data active = activation above about 1.3%
# Starred values were filed as active, the others as inactive; nt = not tested or not shown; [ ] = remark or other dose.
SMILES,NR2F2 inh,Gli-Sufu block,GalR3 antag,aDG glyco act,Env fusion inh,GalR3 antag conf,HEK-CNG parental
C[C@H](CO)N1C[C@H](C)[C@@H](CN(C)Cc2ccncc2)Oc2ncc(C#Cc3ccccn3)cc2C1=O,nt,nt,nt,nt,-16[16.7 µM],nt,nt
C[C@@H]1CN([C@@H](C)CO)C(=O)Cc2cc(NS(=O)(=O)c3cn(C)cn3)ccc2O[C@@H]1CN(C)C(=O)NC1CCCCC1,nt,nt,nt,nt,5[16.7 µM],nt,nt
COc1cc(CN(C)CC(=O)c2[nH]c(C)c(C(C)=O)c2C)ccc1OC(F)F,25,42,19*,3,nt,12,0
O=C(Nc1cccc(Cl)c1)Nc1cccc(C(=O)O)c1,-17,-38,-5,0,40,nt,nt
CCOC(=O)c1ccc(-c2c(-c3cc(OC)c(OC)c(OC)c3)noc2C)cc1F,-24,14,nt,0,-84,5,3.8*
O=C(CNC(=O)c1ccc(F)cc1)Nc1ccccc1C(F)(F)F,-16,7,14*,0,-8,-3,0
Cc1nc(-c2cccc(NC(=O)c3ccc(-n4nccc4C)cc3)c2)cs1,18,-23,-6,0,nt,nt,nt
C/C=C/c1cnc2c(c1)C(=O)N([C@H](C)CO)C[C@@H](C)[C@@H](CN(C)C(=O)c1ccc3c(c1)OCO3)O2,nt,nt,nt,nt,-8[16.7 µM],nt,nt
O=C(NC(Nc1ncc(S(=O)(=O)c2ccc([N+](=O)[O-])cc2)s1)(C(F)(F)F)C(F)(F)F)c1ccc(Cl)cc1,25,5,73*,0,144*,41*,0
CC(C)C#Cc1cnc2c(c1)C(=O)N([C@H](C)CO)C[C@@H](C)[C@@H](CN(C)C(=O)c1cnccn1)O2,nt,nt,nt,nt,-6[16.7 µM],nt,nt
Cc1ccc(NC(=O)CNc2cccc(S(=O)(=O)N3CCOCC3)c2)cc1F,13,-3,0,0,nt,nt,nt
CNC[C@@H]1Oc2ccc(N)cc2C(=O)N([C@H](C)CO)C[C@H]1C,nt,nt,nt,nt,-4[16.7 µM],nt,nt
Cc1ccc(CNC(=O)C2CCCN(C(=O)Nc3ccc(F)cc3)C2)cc1 (configuration not stated),13,-10,-2,0,-6,nt,nt
C[C@H]1CN([C@@H](C)CO)C(=O)c2cc(NS(C)(=O)=O)ccc2O[C@@H]1CN(C)Cc1ccccc1,nt,nt,nt,nt,-6[16.7 µM],nt,nt
COCCNC(=O)/C(C#N)=C/c1c(N2CC(C)OC(C)C2)nc2ccccn2c1=O (configuration not stated),-20,4,25*,0,-5,-1,0
COCC(COS(N)(=O)=O)Cc1ccccc1 (configuration not stated),10,-9,nt,0,14,-3,0
CC(C)C[C@@H](COCc1ccc(F)cc1)N1CCN(C(=O)c2cccc(C(F)(F)F)c2)CCC1=O,15,nt,-9,0,6,nt,nt
CCN(CC(=O)Nc1ccc(NC(C)=O)cc1)CC(=O)Nc1ccccc1C(=O)c1ccccc1,21,11,17*,-1,24,4,0
COc1cc(CCC(=O)OCC(=O)Nc2ccc(C(N)=O)cc2)cc(OC)c1OC,-1,4,nt,0,8,9,0
CCCCC(=O)N/N=C/c1ccc(N2CCOCC2)c([N+](=O)[O-])c1,-10,-12,14*,0,-12,11,0
C=CCNC(=O)/C(=C/c1cn(-c2ccccc2)nc1-c1cccc([N+](=O)[O-])c1)NC(=O)c1ccccc1,-16,7,16*,0,-18,8,0
Cc1cc(OCC(=O)Nc2ccncc2)c(C)cc1Br,16,-4,77*,0,-12,117*,0
COc1ccc(-c2c(-c3ccccc3OC)oc3ccccc23)cc1F,-37,4,nt,0,-22,2,-1
CCCc1cc(=O)[nH]c(SCC(=O)c2c(C)[nH]c3ccccc23)n1,1,1,17*,0,-1,4,1.7*
O=C(C[C@@H]1C=C[C@@H](NS(=O)(=O)c2ccc(F)cc2)[C@H](CO)O1)NC1CCC1,nt,nt,nt,nt,-7[16.7 µM],nt,nt
SMILES,NR2F2 inh,Gli-Sufu block,GalR3 antag,aDG glyco act,Env fusion inh,GalR3 antag conf,HEK-CNG parental
CCN1C(=O)[C@@H]2[C@@H](c3ccc(-c4ccc(Cl)c(Cl)c4)c(OC)c3)N3CCCC[C@@]3(C(=O)OC)[C@@H]2C1=O,8,10,13*,0,2,-7,1.9*
Cc1cc(C)c2cc(C=O)c(Cl)nc2c1,-23,-6,15*,0,-101,40*,2.7*
C[C@H](CO)N1C[C@H](C)[C@H](CN(C)S(=O)(=O)c2ccc(F)cc2)Oc2ccc(NC(=O)Cn3cnnn3)cc2C1=O,nt,nt,nt,nt,-3[16.7 µM],nt,nt
C[C@@H]1CN([C@@H](C)CO)C(=O)c2cc(NC(=O)Nc3ccc4c(c3)OCO4)ccc2O[C@@H](C)CCCCO[C@@H]1CN(C)Cc1ccc(C(F)(F)F)cc1,nt,nt,nt,nt,23[16.7 µM],nt,nt
O=C1c2cc([N+](=O)[O-])cc3cc([N+](=O)[O-])cc(c23)C(=O)N1c1ccccn1,4,8,nt,1,nt,-2,1
CC(C)[C@H](NC(=O)c1c(F)cccc1F)C(=O)N1CCN(c2ccc(F)cc2)CC1,-27,-12,13*,0,1,4,0
C/C=C/c1cnc2c(c1)C(=O)N([C@@H](C)CO)C[C@@H](C)[C@H](CN(C)C(=O)Nc1ccc(C(F)(F)F)cc1)O2,nt,nt,nt,nt,9[16.7 µM],nt,nt
O=C(Nc1ccc(F)c(Cl)c1)c1cc(C2CCCN(S(=O)(=O)c3cccc4cccnc34)C2)on1 (configuration not stated),28,nt,13*,0,-14,6,-1
CC(C)(C)C(=O)NC(=S)NNC(=O)c1ccc(Cl)cc1Cl,-13,-4,16*,0,22,13*,0
Cc1ccc([N+](=O)[O-])cc1S(=O)(=O)N1CCCC1,-18,-2,nt,0,5,0,0
COc1ccc2[nH]c(=O)c(CNc3ccc(C)cc3C)cc2c1,-5,8,14*,0,-31,5,0
O=C(CSC1=Nc2ccccc2C2CC=NN12)Nc1ccc2c(c1)OCO2 (configuration not stated),-3,-1,20*,0,-3,10,0
COc1ccccc1CNC(=O)C[C@H]1C[C@H]2c3cc(NC(=O)c4cccnc4)ccc3O[C@H]2[C@@H](CO)O1,nt,nt,nt,nt,-1[16.7 µM],nt,nt
COc1cc2c(cc1OC)-c1cc(Nc3ccc(N(C)C)cc3)nc(=O)n1CC2,-55,-9,36*,0,-1,55*,0
C[C@H](CO)N1C[C@H](C)[C@@H](CN(C)S(=O)(=O)c2ccc(F)cc2)OCCCC[C@H](C)Oc2ccc(NC(=O)Cc3ccccc3)cc2C1=O,nt,nt,nt,nt,-18[16.7 µM],nt,nt
Cc1nn(C)c(C)c1NC(=O)CSc1nc(-c2ccccc2Cl)nc2c1cnn2-c1ccccc1,0,1,-3,0,-7,nt,nt

# Compound activity: PubChem, several laboratories
